Source: PubChem BioAssay (NCATS)
Inconclusive results are not listed. Activity calls are given as the source filed them. Calls come from the whole dose curve; as a rule, active = well fitted cell-killing curve with a large enough effect; inconclusive = small, poorly fitted or top-dose-only effect, or effect the other way; inactive = no such curve, though single readings can be large or run the other way.

Assay: Quantitative High-Throughput drug screen in 47 multiple myeloma cell lines against the NCATS MIPE library collection: AMO1_DSMZ cell viability assay (AID 1918927; note: nearly all actives have a fitted effect of over 30% in size)
Details: AMO1 myeloma cells viability, CellTiter-Glo ATP luminescence, 48 h; series mostly up to 45.8 µM
How it was run: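 Myeloma cell lines, 500 cells per well, exposed to MIPE 4.0 library compounds for 48 h at 37C, 5% CO2. Viability from ATP by CellTiter-Glo luminescence; normalised to DMSO (100%) and media-only (0%) wells.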
Potency is the fitted concentration of half-maximal effect.

Row | SMILES | Potency
1 | O=c1cc(-c2ccc(O)c(O)c2)oc2cc(O)cc(O)c12 | inactive
2 | CC(=O)Nc1cccc(-n2c(=O)n(C3CC3)c(=O)c3c(Nc4ccc(I)cc4F)n(C)c(=O)c(C)c32)c1 | 1180 nM (active)
3 | Cc1cnc(CNC(=O)c2c(=O)c3ccc(N4CCCN(C)CC4)nc3n3c2sc2ccccc23)cn1 | 512 nM (active)
4 | CCN(CCO)CCCOc1ccc2c(Nc3cc(CC(=O)Nc4cccc(F)c4)[nH]n3)ncnc2c1 | 187 nM (active)
5 | C[C@@H](NC(=O)c1ncnc(N)c1Cl)c1ncc(C(=O)Nc2cc(C(F)(F)F)c(Cl)cn2)s1 | 10500 nM (active)
6 | O=C(CO)N1CCC(c2[nH]nc(-c3ccc(Cl)cc3)c2-c2ccncn2)CC1 | inactive
7 | NC1(C(=O)N[C@@H](CCO)c2ccc(Cl)cc2)CCN(c2ncnc3[nH]ccc23)CC1 | 1870 nM (active)
8 | CCc1cccc(CC)c1NC(=O)N1Cc2[nH]nc(NC(=O)c3ccc(N4CCN(C)CC4)cc3)c2C1 | 7430 nM (active)
9 | CC(C)(CO)[C@@H](O)C(=O)NCCC(=O)O | inactive
10 | COc1ccc(-c2cc3nccn3c(Nc3ncccc3C(N)=O)n2)cc1OC | 469 nM (active)
11 | C=CCc1cccc(C=NNC(=O)CN2CCN(Cc3ccccc3)CC2)c1O | 5260 nM (active)
12 | CCN1C[C@H](C)n2c(c(O)c3c(=O)n(Cc4ccc(F)c(Cl)c4)nc(C(=O)NC)c32)C1=O | inactive
13 | Cc1cc2c(cc1C1(c3ccc(C(=O)O)cn3)CC1)C(C)(C)CCC2(C)C | 5260 nM (active)
14 | CC(C)CNc1ccnc(NCc2csc(-c3ccccc3)n2)n1 | 10500 nM (active)
15 | NS(=O)(=O)c1cc(Cl)c(Cl)c(S(N)(=O)=O)c1 | inactive
16 | Cc1ccc(S(=O)(=O)OCC(=O)Nc2ccc(C(=O)O)c(O)c2)cc1 | inactive
17 | Cn1c(=O)c(-c2c(Cl)cccc2Cl)cc2cnc(Nc3cccc(C(=O)O)c3)nc21 | 469 nM (active)
18 | O[C@@H](COc1cccc2ncccc12)CN1CCN(C2c3ccccc3[C@@H]3[C@H](c4ccccc42)C3(F)F)CC1 (stereo partly specified) | inactive
19 | CNc1nc(Nc2ccc(C(=O)N3CCOCC3)cc2OC)ncc1Cl | inactive
20 | OC[C@H]1O[C@@H](OCCc2ccc(O)cc2)[C@H](O)[C@@H](O)[C@H]1O | inactive
21 | Cc1csc(-c2nnc(Nc3ccc(Oc4ncccc4-c4ccnc(N)n4)cc3)c3ccccc23)c1 | 2960 nM (active)
